Inconclusive results are not listed. Entries that show only a call come without a potency. The source made the active and inactive calls. Unless noted, calls come from the whole dose curve.
How the values were obtained:
[1] = Nuclear factor erythroid 2-related factor 2/antioxidant responsive element (Nrf2/ARE) small molecule agonists: luciferase reporter gene qHTS assay in human keratinocytes (AID 1919969); note: nearly all actives have a fitted effect of over 35% in size; note: potency is the fitted concentration of half-maximal effect
[2] = biological target: Gonadotropin-releasing hormone receptor (Homo sapiens) (UniProt P30968); experiment: Human gonadotropin-releasing hormone receptor (GnRHR) small molecule agonists, calcium flux assay in GnRHR-HEK293 cells (AID 1920063); note: nearly all actives have a fitted effect of over 35% in size; note: potency is the fitted concentration of half-maximal effect
Outline: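 Agonist mode: compounds at 15 concentrations, in triplicate, went onto calcium dye-loaded GnRHR-HEK293 cells. Intracellular calcium was then followed as 480/540 nm fluorescence at 1 s intervals over 3 min.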

[3] = biological target: KiSS-1 receptor (Homo sapiens) (UniProt Q969F8); experiment: Human kisspeptin (KISS1R) small molecule agonists, calcium flux assay in KISS1R-HEK293 cells (AID 1920064; active = well fitted activation curve with a large enough effect in the repeat runs; note: potency is the fitted concentration of half-maximal effect)
Outline: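 Agonist mode: intracellular calcium rise tracked at 1 s intervals over 3 min (480/540 nm) immediately after compound addition to dye-loaded KISS1R-HEK293 stable cells. Each compound tested at 15 concentrations in triplicate.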

[4] = G protein-coupled receptor (GPCR) small molecule agonists, calcium flux assay: HEK293 wild type cell line counter screen (AID 1920065); note: potency is the fitted concentration of half-maximal effect
Outline: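 Calcium flux counter screen: compound added in agonist mode at 15 concentrations in triplicate to dye-loaded parental HEK293 cells. Fluorescence (480/540) read kinetically for 3 min; ATP served as positive control.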

[5] = p53 small molecule agonists, cell-based qHTS assay with human liver microsomes: qHTS cell viability counter screen (AID 1963579); note: nearly all actives have a fitted effect of over 45% in size; note: potency is the fitted concentration of half-maximal effect
Outline: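 Luminescent CellTiter-Glo read-out, 30 min at room temperature, gauged cytotoxicity in p53RE-bla cells exposed 16 h at 37 C to DMSO-dissolved compounds with metabolic activation by human liver microsomes and NADPH, each 0.5 mg/mL final.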

[6] = p53 small molecule agonists, cell-based qHTS assay with rat liver microsomes: qHTS cell viability counter screen (AID 1963580); note: nearly all actives have a fitted effect of over 45% in size
Outline: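 Cytotoxicity counter screen: intracellular ATP measured by CellTiter-Glo luminescence in the same wells as the beta-lactamase reporter read, on HCT-116 p53RE-bla cells exposed 16 h at 37 C to compounds with rat liver microsomes and NADPH, each 0.5 mg/mL final.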

[7] = p53 small molecule agonists, cell-based qHTS assay: qHTS cell viability counter screen (AID 1963581); note: nearly all actives have a fitted effect of over 45% in size
Outline: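 Counter screen read by CellTiter-Glo luminescence (ATP content, 30 min at room temperature), run in the same wells as the beta-lactamase reporter read. HCT-116 p53RE-bla cells saw compounds for 16 h at 37 C.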

[8] = biological target: 5-hydroxytryptamine receptor 2A (Homo sapiens) (UniProt P28223); experiment: 5-hydroxytryptamine receptor 2A (HTR2A) small molecule antagonists, cell-based qHTS assay (AID 1963586); note: nearly all actives have a fitted effect of over 45% in size
Outline: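 CHO cells stably expressing human HTR2A were plated for 18 h at 37 C, then loaded with calcium dye for 1 h. Compounds were preincubated 5 min at room temperature before DOI (4 nM solution) was added. Kinetic fluorescence was read for 3 min.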

[9] = biological target: 5-hydroxytryptamine receptor 2A (Homo sapiens) (UniProt P28223); experiment: 5-hydroxytryptamine receptor 2A (HTR2A) small molecule agonists, cell-based qHTS assay (AID 1963587); note: nearly all actives have a fitted effect of over 30% in size; note: potency is the fitted concentration of half-maximal effect
Outline: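 CHO cells stably expressing human HTR2A, plated 18 h, loaded with calcium dye 1 h at 37 C. Agonist mode: compounds added and intracellular calcium fluorescence recorded kinetically for 2 min at 1 sec intervals.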

[10] = biological target: Muscarinic acetylcholine receptor M1 (Homo sapiens) (UniProt P11229); experiment: Cholinergic receptor muscarinic 1 (CHRM1) small molecule antagonists, cell-based qHTS assay (AID 1963588); note: nearly all actives have a fitted effect of over 40% in size; note: potency is the fitted concentration of half-maximal effect
Outline: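 Compounds were tested at 15 concentrations in three independent runs. Dye-loaded CHRM1-CHO cells were exposed 5 min at room temperature before stimulation by acetylcholine added at 50nM. Intracellular calcium was read kinetically on FDSS for 3 min.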

[11] = biological target: Beta-2 adrenergic receptor (Homo sapiens) (UniProt P07550); experiment: Adrenergic beta2 receptor (ADRB2) small molecule antagonists, cell-based qHTS assay (AID 1963592); note: nearly all actives have a fitted effect of over 50% in size; note: potency is the fitted concentration of half-maximal effect
Outline: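 Assay format: CHO-ADRB2 cells, 18-20hr seeding at 37C/5% CO2, then compound plus 1nM isoproterenol agonist mix for 0.5hr RT. Homogeneous time-resolved fluorescence cAMP detection after 1hr, expressed as 665/615 nm ratio.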

[12] = biological target: D(2) dopamine receptor (Homo sapiens) (UniProt P14416); experiment: Dopamine D2 receptor (DRD2) small molecule agonists, cell-based qHTS assay (AID 1963594); note: nearly all actives have a fitted effect of over 35% in size; note: potency is the fitted concentration of half-maximal effect
Outline: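 HEK293 cells stably expressing human DRD2, pre-treated with PDE inhibitor Ro20-1724 (0.1 mM final) and compound 10 min at room temperature, then stimulated with NKH477 (200nM […]) for 30 min. cAMP read by HTRF (665/620 nm).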

[13] = biological target: Muscarinic acetylcholine receptor M1 (Homo sapiens) (UniProt P11229); experiment: Cholinergic receptor muscarinic 1 (CHRM1) small molecule agonists, cell-based qHTS assay (AID 1963589); note: nearly all actives have a fitted effect of over 35% in size
Outline: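 Agonist-mode calcium-flux screen: compounds at 15 concentrations, three independent runs, were pin-transferred onto dye-loaded human CHRM1-CHO cells. Fluorescence was then recorded kinetically every second over minutes.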

[14] = cAMP Responsive Elements (CRE) small molecule agonists, cell-based qHTS assay (AID 1963590)
Outline: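 Agonist mode: compound added to CRE-bla HEK 293T cells (2,000/well, 18 h after plating) for 3 h at 37 C/5% CO2. Reporter activity detected via FRET beta-lactamase substrate, 2 h room-temperature loading.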

[15] = cAMP Responsive Elements (CRE) small molecule antagonists, cell-based qHTS assay (AID 1963591; active = well fitted inhibition curve with a large enough effect in the signal ratio in the repeat runs, not every such curve was filed as active; the % refers to the signal ratio)
Outline: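 Antagonist mode: compounds are added alongside the adenylyl cyclase activator NKH477 (0.25 uM final) to CRE-bla HEK293T cells for 3 h. LiveBLAzer FRET substrate, 2 h at room temperature, reports bla expression.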

[16] = biological target: D(2) dopamine receptor (Homo sapiens) (UniProt P14416); experiment: Dopamine D2 receptor (DRD2) small molecule antagonists, cell-based qHTS assay (AID 1963595; active = well fitted inhibition curve with a large enough effect in the signal ratio in the repeat runs, with a control signal flat; the % refers to the signal ratio; note: potency is the fitted concentration of half-maximal effect)
Outline: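 HEK293 cells stably expressing DRD2 were preincubated with 0.1 mM Ro20-1724, then with compound for 10 min at room temperature. Cells were stimulated with 200 nM NKH477 plus 12 nM quinpirole for 30 min, and cAMP was read by HTRF.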

[17] = biological target: Beta-2 adrenergic receptor (Homo sapiens) (UniProt P07550); experiment: Adrenergic beta2 receptor (ADRB2) small molecule agonists, cell-based qHTS assay (AID 1963593);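 note: CHO cells stably overexpressing human ADRB2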
Outline: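 CHO cells stably over-expressing ADRB2 were plated overnight at 37C, then dosed with compounds plus a stimulation mix containing 100uM IBMX and 25uM Ro-20-1724 for 0.5hr at room temperature. cAMP was measured by HTRF competition, 1hr.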

Muscarinic acetylcholine receptor M1 (Homo sapiens), sequence (P11229 whole entry, looked up): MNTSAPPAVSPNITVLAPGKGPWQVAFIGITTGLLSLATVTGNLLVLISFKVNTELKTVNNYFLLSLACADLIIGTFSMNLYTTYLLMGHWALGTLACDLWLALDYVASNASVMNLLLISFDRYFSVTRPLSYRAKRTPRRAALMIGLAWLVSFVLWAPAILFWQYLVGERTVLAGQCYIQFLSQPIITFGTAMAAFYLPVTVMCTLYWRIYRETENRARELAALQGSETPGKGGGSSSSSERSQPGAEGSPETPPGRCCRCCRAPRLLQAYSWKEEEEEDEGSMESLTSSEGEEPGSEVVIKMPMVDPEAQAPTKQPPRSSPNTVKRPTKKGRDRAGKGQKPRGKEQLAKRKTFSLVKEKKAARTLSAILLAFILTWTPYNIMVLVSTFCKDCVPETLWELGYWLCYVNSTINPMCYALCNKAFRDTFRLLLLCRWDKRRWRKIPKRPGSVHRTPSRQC
KiSS-1 receptor (Homo sapiens), sequence (Q969F8 whole entry, looked up): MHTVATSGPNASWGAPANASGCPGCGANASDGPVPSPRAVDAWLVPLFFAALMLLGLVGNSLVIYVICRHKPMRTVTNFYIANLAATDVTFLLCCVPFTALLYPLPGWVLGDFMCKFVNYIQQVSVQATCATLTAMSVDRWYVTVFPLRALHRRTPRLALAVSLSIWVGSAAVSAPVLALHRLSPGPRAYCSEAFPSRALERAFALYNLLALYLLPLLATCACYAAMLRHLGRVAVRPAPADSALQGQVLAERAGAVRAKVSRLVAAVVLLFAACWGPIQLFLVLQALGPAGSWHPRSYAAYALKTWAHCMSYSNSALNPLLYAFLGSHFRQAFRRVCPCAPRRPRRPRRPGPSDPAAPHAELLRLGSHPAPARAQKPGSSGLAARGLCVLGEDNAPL
Beta-2 adrenergic receptor (Homo sapiens), sequence (P07550 whole entry, looked up): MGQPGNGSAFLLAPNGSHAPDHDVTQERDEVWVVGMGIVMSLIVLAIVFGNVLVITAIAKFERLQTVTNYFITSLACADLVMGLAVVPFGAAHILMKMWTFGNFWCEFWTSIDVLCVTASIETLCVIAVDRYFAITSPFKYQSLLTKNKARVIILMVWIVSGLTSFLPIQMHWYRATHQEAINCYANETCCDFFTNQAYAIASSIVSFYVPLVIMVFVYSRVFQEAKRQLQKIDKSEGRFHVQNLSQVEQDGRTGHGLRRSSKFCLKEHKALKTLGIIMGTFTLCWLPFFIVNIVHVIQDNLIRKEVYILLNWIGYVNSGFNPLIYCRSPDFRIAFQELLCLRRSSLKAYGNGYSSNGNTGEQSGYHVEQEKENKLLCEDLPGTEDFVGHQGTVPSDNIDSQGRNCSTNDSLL
5-hydroxytryptamine receptor 2A (Homo sapiens), sequence (P28223 whole entry, looked up): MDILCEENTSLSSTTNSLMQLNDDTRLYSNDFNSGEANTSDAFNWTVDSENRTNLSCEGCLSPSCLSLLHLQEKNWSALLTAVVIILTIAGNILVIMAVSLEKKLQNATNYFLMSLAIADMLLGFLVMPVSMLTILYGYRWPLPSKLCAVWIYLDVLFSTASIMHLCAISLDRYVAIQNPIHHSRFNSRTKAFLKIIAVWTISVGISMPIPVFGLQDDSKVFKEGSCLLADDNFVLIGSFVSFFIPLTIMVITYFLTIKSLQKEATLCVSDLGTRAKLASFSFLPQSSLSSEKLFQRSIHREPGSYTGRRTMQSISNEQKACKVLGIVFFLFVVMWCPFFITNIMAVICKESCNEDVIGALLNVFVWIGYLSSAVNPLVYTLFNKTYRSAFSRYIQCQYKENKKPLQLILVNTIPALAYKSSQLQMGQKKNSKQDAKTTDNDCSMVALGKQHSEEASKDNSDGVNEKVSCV
Gonadotropin-releasing hormone receptor (Homo sapiens), sequence (P30968 whole entry, looked up): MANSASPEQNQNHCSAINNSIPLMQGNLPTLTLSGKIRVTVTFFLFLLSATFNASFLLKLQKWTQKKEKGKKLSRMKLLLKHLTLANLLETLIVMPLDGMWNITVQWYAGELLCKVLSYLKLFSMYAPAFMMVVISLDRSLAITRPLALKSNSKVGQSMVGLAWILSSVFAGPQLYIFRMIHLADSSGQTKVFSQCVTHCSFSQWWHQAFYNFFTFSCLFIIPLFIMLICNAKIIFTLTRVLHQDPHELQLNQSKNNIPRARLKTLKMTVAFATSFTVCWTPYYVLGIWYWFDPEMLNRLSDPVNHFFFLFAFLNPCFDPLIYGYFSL
D(2) dopamine receptor (Homo sapiens), sequence (P14416 whole entry, looked up): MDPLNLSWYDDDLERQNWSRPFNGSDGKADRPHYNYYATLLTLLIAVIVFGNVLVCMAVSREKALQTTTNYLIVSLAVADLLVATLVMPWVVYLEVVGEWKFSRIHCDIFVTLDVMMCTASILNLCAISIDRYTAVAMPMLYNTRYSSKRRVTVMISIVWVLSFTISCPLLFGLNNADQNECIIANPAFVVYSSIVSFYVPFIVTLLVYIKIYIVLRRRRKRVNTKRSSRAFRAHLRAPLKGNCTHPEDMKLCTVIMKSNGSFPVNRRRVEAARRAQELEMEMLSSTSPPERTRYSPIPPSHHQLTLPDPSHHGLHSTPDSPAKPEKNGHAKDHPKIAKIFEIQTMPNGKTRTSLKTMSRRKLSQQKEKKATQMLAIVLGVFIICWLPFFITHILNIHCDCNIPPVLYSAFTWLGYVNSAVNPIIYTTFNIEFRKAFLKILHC

O=C1OC2(c3ccccc31)c1ccc(O)c(Br)c1Oc1c2ccc(O)c1Br
Potency [1]: inactive
Potency [2]: 13.8 µM (active)
Potency [3]: 7.76 µM (active)
Potency [4]: 19.5 µM (active)
Potency [5]: inactive
Potency [6]: inactive
Potency [7]: inactive
Potency [8]: inactive
Potency [9]: 1.55 µM (active)
Potency [10]: inactive
Potency [11]: 68.6 µM (active)
Potency [12]: 15.4 µM (active)

CC(=O)SCc1ccco1
Potency [1]: inactive
Potency [2]: inactive
Potency [3]: inactive
Potency [4]: inactive
Potency [5]: inactive
Potency [6]: inactive
Potency [7]: inactive
Potency [8]: inactive
Potency [9]: inactive
Potency [13]: inactive
Potency [14]: inactive
Potency [15]: inactive
Potency [12]: inactive
Potency [16]: inactive

C=C(C)C(=O)OCc1ccccc1
Potency [1]: inactive
Potency [2]: inactive
Potency [3]: inactive
Potency [4]: inactive
Potency [5]: inactive
Potency [6]: inactive
Potency [7]: inactive
Potency [8]: inactive
Potency [10]: inactive
Potency [13]: inactive
Potency [14]: inactive
Potency [15]: inactive
Potency [11]: inactive
Potency [17]: inactive
Potency [12]: inactive
Potency [16]: inactive

O=C(NO)C1(NS(=O)(=O)c2ccc(Oc3ccc(F)cc3)cc2)CCOCC1
Potency [1]: inactive
Potency [2]: inactive
Potency [3]: inactive
Potency [4]: inactive
Potency [6]: inactive
Potency [7]: inactive
Potency [8]: inactive
Potency [9]: inactive
Potency [10]: inactive
Potency [13]: inactive
Potency [14]: inactive
Potency [15]: inactive
Potency [11]: inactive
Potency [12]: inactive
Potency [16]: inactive

Cc1nnc(SCC2=C(C(=O)O)N3C(=O)[C@@H](NC(=O)Cn4cnnn4)[C@H]3SC2)s1
Potency [1]: inactive
Potency [2]: inactive
Potency [3]: inactive
Potency [4]: inactive
Potency [6]: inactive
Potency [7]: inactive
Potency [8]: inactive
Potency [9]: inactive
Potency [10]: inactive
Potency [13]: inactive
Potency [14]: inactive
Potency [15]: inactive
Potency [11]: inactive
Potency [17]: inactive
Potency [12]: inactive
Potency [16]: inactive

Cc1ncc(COP(=O)(O)O)c(C=O)c1O
Potency [1]: inactive
Potency [2]: inactive
Potency [3]: inactive
Potency [4]: inactive
Potency [5]: inactive
Potency [6]: inactive
Potency [7]: inactive
Potency [8]: inactive
Potency [10]: inactive
Potency [13]: inactive
Potency [14]: inactive
Potency [15]: inactive
Potency [11]: inactive
Potency [12]: inactive
Potency [16]: inactive

Nc1ccccc1Nc1ccccc1
Potency [1]: 21.8 µM (active)
Potency [2]: inactive
Potency [3]: inactive
Potency [4]: inactive
Potency [5]: inactive
Potency [6]: inactive
Potency [8]: inactive
Potency [9]: inactive
Potency [10]: inactive
Potency [13]: inactive
Potency [15]: inactive
Potency [16]: inactive

CCCCCCCCOC(=O)c1ccc(O)cc1
Potency [1]: inactive
Potency [2]: inactive
Potency [3]: inactive
Potency [4]: inactive
Potency [5]: 45.8 µM (active)
Potency [6]: inactive
Potency [8]: inactive
Potency [10]: inactive
Potency [13]: inactive
Potency [14]: inactive
Potency [12]: inactive
Potency [16]: inactive

CC(C)c1nc(CN(C)C(=O)N[C@H](C(=O)N[C@@H](Cc2ccccc2)C[C@H](O)[C@H](Cc2ccccc2)NC(=O)OCc2cncs2)C(C)C)cs1
Potency [1]: inactive
Potency [2]: inactive
Potency [3]: inactive
Potency [4]: inactive
Potency [5]: inactive
Potency [6]: inactive
Potency [11]: inactive
Potency [16]: inactive

O=C1CCCCCO1
Potency [1]: inactive
Potency [2]: inactive
Potency [3]: inactive
Potency [4]: inactive
Potency [5]: inactive
Potency [6]: inactive
Potency [8]: inactive
Potency [9]: inactive
Potency [10]: inactive
Potency [13]: inactive
Potency [14]: inactive
Potency [15]: inactive
Potency [11]: inactive
Potency [12]: inactive
Potency [16]: inactive

CN1CCC[C@@H]1c1cccnc1
Potency [1]: inactive
Potency [2]: inactive
Potency [3]: inactive
Potency [4]: inactive
Potency [5]: inactive
Potency [6]: inactive
Potency [7]: inactive
Potency [14]: inactive
Potency [15]: inactive
Potency [11]: inactive
Potency [17]: inactive
Potency [16]: inactive

O=C(Nc1ccc(Cl)cc1)Nc1ccc(Cl)c(C(F)(F)F)c1
Potency [1]: 11.9 µM (active)
Potency [2]: inactive
Potency [3]: inactive
Potency [4]: inactive
Potency [5]: inactive
Potency [6]: inactive
Potency [9]: inactive
Potency [10]: inactive
Potency [13]: inactive
Potency [12]: inactive
Potency [16]: inactive

Oc1cc(Cl)cc(Cl)c1Cl
Potency [1]: 49.7 µM (active)
Potency [2]: inactive
Potency [3]: inactive
Potency [4]: inactive
Potency [5]: 29.6 µM (active)
Potency [7]: inactive
Potency [9]: inactive
Potency [10]: inactive
Potency [13]: inactive
Potency [12]: inactive
Potency [16]: inactive

Cc1cc(=O)oc2cc(N(C)C)ccc12
Potency [1]: inactive
Potency [2]: inactive
Potency [3]: inactive
Potency [4]: inactive
Potency [6]: inactive
Potency [7]: inactive
Potency [8]: inactive
Potency [10]: inactive
Potency [13]: inactive
Potency [11]: inactive
Potency [12]: inactive
Potency [16]: inactive

CN1CCC(=C2c3ccccc3Sc3ccccc32)CC1
Potency [1]: inactive
Potency [2]: inactive
Potency [3]: inactive
Potency [4]: inactive
Potency [6]: inactive
Potency [7]: inactive
Potency [9]: inactive
Potency [14]: inactive
Potency [15]: inactive
Potency [12]: inactive
Potency [16]: 0.75 µM (active)

CN(C)CCCN1c2ccccc2Sc2ccc(C(F)(F)F)cc21
Potency [1]: inactive
Potency [2]: inactive
Potency [3]: inactive
Potency [4]: inactive
Potency [5]: inactive
Potency [6]: inactive
Potency [7]: inactive
Potency [10]: inactive
Potency [13]: inactive
Potency [15]: inactive
Potency [11]: inactive
Potency [12]: inactive
Potency [16]: 0.0596 µM (active)

CN1CCC(Nc2ncc3ncnc(Nc4ccc(F)c(Cl)c4)c3n2)CC1
Potency [1]: inactive
Potency [2]: inactive
Potency [3]: inactive
Potency [4]: inactive
Potency [5]: inactive
Potency [6]: inactive
Potency [8]: inactive
Potency [9]: inactive
Potency [10]: 8.18 µM (active)
Potency [13]: inactive
Potency [11]: inactive
Potency [12]: inactive
Potency [16]: inactive
